# Screening results deposited in PubChem BioAssay by The Scripps Research Institute Molecular Screening Center.
# Most compounds without a hit are left out; they make up all but 3.4% or so of the library.
# MITF primary – blocks human microphthalmia-associated transcription factor; O75030; AlphaScreen MITF homodimerization, bead proximity signal; inhibition, % at 2.6 µM; actives 0.91% (n = 650,000); in the data active = inhibition above about 50%;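 also: 0% = vehicle wells with protein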
# FBW7 activator – activators of human E3 ligase FBW7 | Q969H0 | AlphaScreen FBW7–phospho-cyclin E peptide binding, activator screen | normalized activity (activation), % at 26.1 µM | actives 0.13% (n = 650,000) | AID 1259310; in the data active = normalized activity above about 1.9%;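 also: purified mutant Fbw7 with reduced substrate affinity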
# Target sequence (Q969H0 whole entry, looked up): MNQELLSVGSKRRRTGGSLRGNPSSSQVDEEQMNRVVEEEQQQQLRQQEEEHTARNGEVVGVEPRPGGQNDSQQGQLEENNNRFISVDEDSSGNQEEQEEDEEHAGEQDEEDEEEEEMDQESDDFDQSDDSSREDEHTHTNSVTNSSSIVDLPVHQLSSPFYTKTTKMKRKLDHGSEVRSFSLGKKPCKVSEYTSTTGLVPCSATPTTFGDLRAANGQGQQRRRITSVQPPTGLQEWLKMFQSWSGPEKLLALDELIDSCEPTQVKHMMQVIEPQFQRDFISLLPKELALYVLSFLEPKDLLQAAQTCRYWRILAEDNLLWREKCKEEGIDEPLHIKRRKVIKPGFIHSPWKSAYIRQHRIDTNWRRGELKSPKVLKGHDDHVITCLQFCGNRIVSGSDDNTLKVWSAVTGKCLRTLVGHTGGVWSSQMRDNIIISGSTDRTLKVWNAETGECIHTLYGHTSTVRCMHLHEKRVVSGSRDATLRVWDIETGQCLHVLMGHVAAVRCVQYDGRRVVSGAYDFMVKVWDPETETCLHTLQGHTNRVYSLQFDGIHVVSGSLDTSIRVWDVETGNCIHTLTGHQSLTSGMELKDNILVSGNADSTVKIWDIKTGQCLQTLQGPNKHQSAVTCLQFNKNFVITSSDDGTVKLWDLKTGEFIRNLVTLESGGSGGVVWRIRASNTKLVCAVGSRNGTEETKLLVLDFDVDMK
# TEAD-YAP inh – TEAD-YAP interaction inhibition; HEK-TIYL cells, TEAD-Gal4/YAP UAS-luciferase luminescence; inhibition, % at 9.12 µM; actives 1.4% (n = 640,000); in the data active = inhibition above about 32%;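 also: 0% = median of test compound wells and 100% = reference inhibitor wells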
# GPR151 ag – human GPR151 activation; activation, % at 11.2 µM; actives 1% (n = 650,000); PathHunter beta-arrestin GPR151 cells, luminescence; Q8TDV0; in the data active = activation above about 4.9%;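 also: 0% = median of compound wells and 100% = cells with positive control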
# Numbers without * were called inactive; . = no result shown.
SMILES,MITF primary,FBW7 activator,TEAD-YAP inh,GPR151 ag
CC(C)(C)NS(=O)(=O)c1ccc(NC(=O)COc2ccc([N+](=O)[O-])cc2)cc1,-6,0,-1,1
NC(=O)c1c(NC(=O)/C=C/c2ccccc2)sc2c1CCC2,3,0,-80,2
COc1ccc(-c2cc(-c3ccccc3)nc(SC3CC(=O)N(c4ccc(C)cc4)C3=O)c2C#N)cc1 (stereo not given),8,0,9,-1
O=C(/C=C/c1cccs1)N1CCc2ccccc21,18,0,70*,-6
O=C(N1CCN(c2ccccc2F)CC1)N1c2ccccc2Sc2ccccc21,11,0,64*,2
Cc1ccc(C)c(N2CCN(C(=O)C34CC5CC(C3)CC(n3nnc(C)n3)(C5)C4)CC2)c1,24,1,37*,-1
C#CCN1C(=O)C(=O)c2cc(Br)ccc21,14,1,53*,1
CCCCN1CCC(Nc2ccccc2)(C(N)=O)CC1,8,0,11,1
O=C(/C=C/c1cccs1)c1ccc(N2CCOCC2)cc1,22,0,58*,-5
O=C(Nc1nc(-c2cc3ccccc3oc2=O)cs1)c1cccc(C(F)(F)F)c1,0,0,-15,1
COC(=O)C1=C(C(=O)OC)SC(=C2C(=S)C(C)(C)N(C)c3ccc(C)cc32)S1,52*,0,6,0
CC(C)n1cnc2c(NCc3nc4ccccc4[nH]3)nc(Nc3cccnc3)nc21,9,0,86*,-2
Cc1ccc(C)c(Nc2ncc(F)c(N3CCOCC3)n2)c1,9,0,-66,-1
O=C(O)c1ccc(S(=O)(=O)c2ccc(C(=O)O)cc2)cc1,-1,0,-7,-1
CC1CCc2c(sc(NC(=O)c3cccs3)c2C(=O)O)C1 (stereo not given),1,0,61*,1
COc1cccc(/C=N/NC(=O)CSc2cc(C)nc3c(C)cccc23)c1O,8,0,32*,1
O=C(c1cc(COc2cccc(C(F)(F)F)c2)on1)N1CCCCO1,12,0,-66,-1
COc1cccc(/C=N/NC(=O)c2ccncc2)c1O,61*,-1,6,1
O=C(NCc1cccs1)C1CC12CCN(C(=O)Cc1ccc(-c3ccccc3)cc1)CC2 (stereo not given),12,0,8,1
CC1CC(C)CN(c2ncnc(N)c2[N+](=O)[O-])C1 (stereo not given),12,0,62*,2
CCOc1ccccc1C(=O)Nc1ncc(Cc2ccc(F)cc2)s1,21,0,2,0
O=C(O)CNC(=O)c1cc2c3c(c1)C1C=CCC1C(c1ccc(F)cc1)N3CC1CC=CC21 (stereo not given),73*,-1,2,-1
CCOc1ccc(Nc2c(-c3ccccc3)c(=O)c2=O)cc1,20,0,60*,-2
COc1cccc2cc(-c3nc(C)no3)c(=O)oc12,1,0,3,2
CCCn1c(=NC(=O)C2=COCCO2)sc2cccc(F)c21,-12,0,0,0
SMILES,MITF primary,FBW7 activator,TEAD-YAP inh,GPR151 ag
O=C(Cn1cnc2c(-c3ccc(F)cc3)csc2c1=O)Nc1ccc(Br)cc1,-18,0,7,1
COc1cccc(/C=N/NC(=O)c2nnn(-c3nonc3N)c2C)c1O,5,0,75*,1
COc1ccccc1C(c1nnnn1Cc1ccc2c(c1)OCO2)N1CCN(C)CC1 (stereo not given),-12,0,-4,0
c1ccc(Nc2nccn3c(-c4ccco4)cnc23)cc1,2,0,44*,-3
COc1cc(-c2ccc(N=Nc3ccc4c(S(=O)(=O)O)cc(S(=O)(=O)O)c(N)c4c3O)c(OC)c2)ccc1N=Nc1ccc2c(S(=O)(=O)O)cc(S(=O)(=O)O)c(N)c2c1O,77*,0,.,-2
COc1cc(C2C3=C(CC(C)(C)CC3=O)Nc3c2ccc2ccccc32)cc(Br)c1O (stereo not given),-3,0,60*,1
O=C(NC1CCCCCC1)c1c(O)c2c([nH]c1=O)CCCC2,5,0,-29,0
Ic1cccc(-c2nc(-c3ccccn3)no2)c1,-4,0,10,-2
COCc1[nH]nc2c1C(c1cccc(Cl)c1Cl)C(C#N)=C(N)O2 (stereo not given),13,0,9,-1
COc1ccc(/C=C/C(=O)NNc2nc(C)cc(=O)[nH]2)cc1,1,0,9,1
O=C(NCc1ccccc1)c1ccc(Br)c(S(=O)(=O)N2CCOCC2)c1,16,1,2,1
OC1CCC(Nc2nc(-c3cccs3)nc3ccccc23)CC1 (stereo not given),6,0,-1,0
CC(=O)c1ccc(N=c2oc3cc(O)ccc3cc2C(N)=O)cc1,-5,0,60*,-2
COc1cccc(C(=O)N(CC(=O)Nc2sc(C)c(C)c2C(N)=O)C2CCCC2)c1,-1,0,41*,0
CN(C)c1ccc(CN(C(=O)c2ccccc2[N+](=O)[O-])C2CCS(=O)(=O)C2)cc1 (stereo not given),20,0,-8,-1
O=C(N/N=C/c1ccccc1)c1n[nH]c2c1CCCC2,8,0,69*,0
COc1ccccc1/C=C/C(=O)Nc1ccc2[nH]ncc2c1,-5,0,35*,0
COc1ccc(-n2nnnc2SCC(=O)Nc2ccc3c(c2)OCCO3)cc1OC,-3,0,1,-1
Cc1cc(NC(=O)CSc2nc3ccccc3c(=O)n2C2CCCC2)no1,6,0,50*,2
Nc1ccc2oc(-c3cc(Br)ccc3Cl)nc2c1,-3,0,41*,0
O=[N+]([O-])c1ccc(N2CCc3ccccc3C2)c([N+](=O)[O-])c1,-6,0,4,-1
COc1ccc(-c2nc(NCCc3ccc(O)cc3)c3ncn(C(C)C)c3n2)cc1,18,0,61*,-1
COc1cccc(C2=CC(c3ccc(OC)cc3OC)n3ncnc3N2)c1 (stereo not given),3,0,40*,-1
O=[N+]([O-])c1ccc(S(=O)(=O)Nc2cccc3ccccc23)cc1,17,0,12,0
COc1ccc(C)cc1NC(=O)CSc1nc2cc3c(cc2cc1C#N)OCCO3,5,0,67*,0
SMILES,MITF primary,FBW7 activator,TEAD-YAP inh,GPR151 ag
CC1CC(C)(C)Nc2ccc(OC(=O)c3ccccc3)cc21 (stereo not given),-5,0,44*,0
CC(=O)N1CCc2c(sc(NC(=O)/C=C/c3cccs3)c2C(N)=O)C1,10,0,41*,-1
c1ccc(-c2cc(N3CCN(c4ccccn4)CC3)nc(-c3ccccn3)n2)nc1,107*,-1,71*,1
COc1cccc(Nc2c(-c3ccc(C)c(C)c3)c(=O)c2=O)c1,-4,0,49*,1
CCOC(=O)c1ccc(-n2c(C)cn3c4c(=O)n(C)c(=O)n(C)c4nc23)cc1,-6,0,-1,1
COC(CN1C(=O)C(O)=C(C(C)=O)C1c1ccccc1Cl)OC (stereo not given),21,1,-2,1
Cc1ccc(C(=O)Nc2c(C(=O)Nc3ccc(C(C)C)cc3)cnn2-c2ccccc2)cc1,3,0,11,0
